Data published in PubChem BioAssay (Tox21).
Several values for one entry are separate records, joined by “and”; a condition that tells them apart may be missing. Identical values can stand only once. Inconclusive results are not listed. Activity calls are given as the source filed them. Unless noted, calls come from the whole dose curve; as a rule, active = well fitted curve in the direction sought with a large enough effect in the repeat runs; inconclusive = weak or mixed curves; inactive = no such curve, though single readings can be large; an effect the other way counts as inactive or inconclusive.

How the values were obtained:
[1] = qHTS assay to identify small molecule antagonists of the thyroid receptor (TR) signaling pathway - cell viability counter screen (AID 743064); note: nearly all actives have a fitted effect of over 50% in size; note: potency is the fitted concentration of half-maximal effect
Method in brief: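 GH3.TRE-Luc cells, 4 h pre-plating; cpd + T3 1 nM final; 37 °C 23.5 h; CellTiter-Fluor 30 min; fluorescence read.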

[2] = qHTS assay to identify small molecule antagonists of the thyroid receptor (TR) signaling pathway (AID 743065); note: nearly all actives have a fitted effect of over 55% in size; note: potency is the fitted concentration of half-maximal effect
Method in brief: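 GH3.TRE-Luc rat pituitary cells (two TREs driving luciferase) were dosed with compound, then stimulated with 1 nM T3 (final) for 23.5 h at 37 C. ONE-Glo luminescence was the read-out, with CellTiter-Fluor fluorescence as the cytotoxicity counter-screen.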

[3] = tested on: thyroid hormone receptor (rat, GH3 cells); assay: qHTS assay to identify small molecule agonists of the thyroid receptor (TR) signaling pathway (AID 743066; calls by dose curve)
[4] = qHTS assay to identify small molecule antagonists of the estrogen receptor alpha (ER-alpha) signaling pathway - cell viability counter screen (AID 743074; calls by dose curve;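 note: HEK293 cells carrying ER-alpha-UAS-bla reporter stimulated with 17beta-estradiol; nearly all actives have a fitted effect of over 45% in size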; note: potency is the fitted concentration of half-maximal effect)
[5] = target: Estrogen receptor (Homo sapiens) (UniProt P03372); assay: qHTS assay to identify small molecule agonists of the estrogen receptor alpha (ER-alpha) signaling pathway (AID 743075; calls by dose curve;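 note: HEK293 GripTite cells with ER-alpha and UAS-driven beta-lactamase reporter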)
[6] = target: Estrogen receptor (Homo sapiens) (UniProt P03372); assay: qHTS assay to identify small molecule agonists of the estrogen receptor alpha (ER-alpha) signaling pathway using the BG1 cell line (AID 743079); note: nearly all actives have a fitted effect of over 20% in size; note: potency is the fitted concentration of half-maximal effect
[7] = qHTS assay to identify small molecule antagonists of the estrogen receptor alpha (ER-alpha) signaling pathway using the BG1 cell line (AID 743080; calls by dose curve;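 note: BG1 cells stimulated with 17beta-estradiol alongside compound; series mostly up to about 70 µM; nearly all actives have a fitted effect of over 25% in size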)
Method in brief: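 After 5 days in phenol-red-free 10% charcoal-stripped FBS medium, BG1-Luc-4E2 cells were seeded, left 24 h at 37 C, co-treated with compounds and 17beta-estradiol for 21.5 h, then assayed for viability and luciferase.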

[8] = qHTS assay to identify small molecule antagonists of the estrogen receptor alpha (ER-alpha) signaling pathway using the BG1 cell line - cell viability counter screen (AID 743081);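 note: compound given together with 17beta-estradiol as the ER stimulus; nearly all actives have a fitted effect of over 45% in size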; note: potency is the fitted concentration of half-maximal effect
Aromatase (Homo sapiens) = Aromatase (Homo sapiens) (UniProt P11511); assay: qHTS assay to identify aromatase inhibitors (AID 743083); note: nearly all actives have a fitted effect of over 55% in size; note: potency is the fitted concentration of half-maximal effect
[9] = qHTS assay to identify aromatase inhibitors - cell viability counter screen (AID 743084);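 note: cells stimulated with testosterone during compound exposure; nearly all actives have a fitted effect of over 55% in size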; note: potency is the fitted concentration of half-maximal effect
[10] = target: Aryl hydrocarbon receptor (Homo sapiens) (UniProt P35869); assay: qHTS assay to identify small molecule that activate the aryl hydrocarbon receptor (AhR) signaling pathway (AID 743085);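 note: HG2L7.5c1 human HepG2 liver cells with stably integrated DRE-driven firefly reporter; series mostly up to about 70 µM; nearly all actives have a fitted effect of over 15% in size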
Method in brief: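 Luminescence read-out: ONE-Glo reagent, 30 min at room temperature, in HG2L7.5c1 HepG2 reporter cells treated 24 h at 37C. Viability was measured beforehand by CellTiter-Fluor fluorescence after 30 min at 37C.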

[11] = qHTS assay to identify small molecule that activate the aryl hydrocarbon receptor (AhR) signaling pathway - cell viability counter screen (AID 743086); note: nearly all actives have a fitted effect of over 45% in size; note: potency is the fitted concentration of half-maximal effect
Method in brief: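 HepG2-AhR-luc (HG2L7.5c1) cells, 4000/well, treated 24 h at 37 C with compound; viability measured as CellTiter-Fluor fluorescence after 30 min in the same wells as the luciferase read.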

[12] = target: Peroxisome proliferator-activated receptor gamma (Homo sapiens) (UniProt P37231); assay: qHTS assay to identify small molecule agonists of the peroxisome proliferator-activated receptor gamma (PPARg) signaling pathway (AID 743094; active = well fitted activation curve with a large enough effect in the signal ratio in the repeat runs, not every such curve was filed as active; the % refers to the signal ratio)
Method in brief: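 Cells from the PPARg UAS-bla HEK293H line are plated and incubated 5 h at 37C. Compounds in DMSO are pinned in and left 17 h at 37C. LiveBLAzer B/G substrate is then added for 1 h at room temperature before fluorescence is measured.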

[13] = target: Peroxisome proliferator-activated receptor gamma (Homo sapiens) (UniProt P37231); assay: qHTS assay to identify small molecule antagonists of the peroxisome proliferator-activated receptor gamma (PPARg) signaling pathway (AID 743191; calls by dose curve; note: series mostly up to about 63 µM; nearly all actives have a fitted effect of over 30% in size)
Method in brief: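 GeneBLAzer PPARg UAS-bla HEK293H cells, 5 h post-plating, exposed to compounds 17 h at 37C. LiveBLAzer B/G FRET substrate added for 1 h at room temperature; beta-lactamase reporter read by fluorescence intensity.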

[14] = qHTS assay to identify small molecule antagonists of the peroxisome proliferator-activated receptor gamma (PPARg) signaling pathway - cell viability counter screen (AID 743194); note: nearly all actives have a fitted effect of over 55% in size
Method in brief: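 Cytotoxicity counter screen in PPARg-bla HEK293H cells, same wells as reporter assay. Compounds plus 50 nM rosiglitazone (final) for 17 h at 37 C, then viability read by CellTiter-Glo luminescence.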

[15] = qHTS assay for small molecule agonists of the antioxidant response element (ARE) signaling pathway (AID 743202; active = well fitted activation curve with a large enough effect in the signal ratio in the repeat runs, not every such curve was filed as active; the % refers to the signal ratio)
Method in brief: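 HepG2 ARE-bla reporter line, 2,000 cells/well; 5 h preincubation 37 C/5% CO2; compound (DMSO) 16 h 37 C; B/G FRET substrate 2 h RT; fluorescence intensity.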

[16] = qHTS assay for small molecule activators of the heat shock response signaling pathway - cell viability counter screen (AID 743209); note: nearly all actives have a fitted effect of over 50% in size
Method in brief: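 Cytotoxicity counter screen run in parallel with the HSE beta-lactamase reporter, using the same wells. HeLa HSE-bla cells received compound for 5 h at 37 C; ATP-based CellTiter-Glo luminescence was measured after 30 min at room temperature.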

[17] = qHTS assay for small molecule activators of the heat shock response signaling pathway (AID 743210; active = well fitted activation curve with a large enough effect in the signal ratio in the repeat runs, with a control signal flat, not every such curve was filed as active; the % refers to the signal ratio;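 note: HeLa cells with beta-lactamase reporter driven by heat shock elements; series mostly up to about 63 µM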)
Method in brief: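 Beta-lactamase reporter read-out: FRET substrate fluorescence after 2.5 h at RT, following 5 h compound treatment at 37 C of HeLa cells carrying HSE-driven bla reporter; quantitative HTS format.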

[18] = qHTS assay for small molecule agonists of the antioxidant response element (ARE) signaling pathway - cell viability counter screen (AID 743203; calls by dose curve; note: nearly all actives have a fitted effect of over 55% in size)
Method in brief: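 Cytotoxicity was tested in parallel with the ARE reporter screen. ARE-bla HepG2 cells were exposed to compounds for 16 hrs, and viability was taken from CellTiter-Glo luminescence.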

Measured: Potency

Chain of Estrogen receptor (Homo sapiens) (P03372 whole entry, looked up): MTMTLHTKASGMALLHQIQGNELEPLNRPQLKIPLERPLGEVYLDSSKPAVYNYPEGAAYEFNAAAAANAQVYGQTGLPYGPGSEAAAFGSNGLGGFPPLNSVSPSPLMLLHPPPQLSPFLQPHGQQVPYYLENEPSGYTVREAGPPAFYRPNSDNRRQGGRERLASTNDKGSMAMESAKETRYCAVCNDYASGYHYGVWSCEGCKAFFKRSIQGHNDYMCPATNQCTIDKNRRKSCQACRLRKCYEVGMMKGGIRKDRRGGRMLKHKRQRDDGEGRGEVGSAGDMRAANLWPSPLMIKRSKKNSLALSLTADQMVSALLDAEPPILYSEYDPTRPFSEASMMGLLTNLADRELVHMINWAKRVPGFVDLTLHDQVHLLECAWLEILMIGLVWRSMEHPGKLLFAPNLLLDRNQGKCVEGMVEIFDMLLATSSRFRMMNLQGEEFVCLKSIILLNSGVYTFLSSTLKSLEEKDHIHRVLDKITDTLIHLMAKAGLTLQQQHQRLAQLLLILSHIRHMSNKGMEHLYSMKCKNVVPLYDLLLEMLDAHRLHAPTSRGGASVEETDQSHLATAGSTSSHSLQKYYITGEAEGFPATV
Chain of Aromatase (Homo sapiens) (P11511 whole entry, looked up): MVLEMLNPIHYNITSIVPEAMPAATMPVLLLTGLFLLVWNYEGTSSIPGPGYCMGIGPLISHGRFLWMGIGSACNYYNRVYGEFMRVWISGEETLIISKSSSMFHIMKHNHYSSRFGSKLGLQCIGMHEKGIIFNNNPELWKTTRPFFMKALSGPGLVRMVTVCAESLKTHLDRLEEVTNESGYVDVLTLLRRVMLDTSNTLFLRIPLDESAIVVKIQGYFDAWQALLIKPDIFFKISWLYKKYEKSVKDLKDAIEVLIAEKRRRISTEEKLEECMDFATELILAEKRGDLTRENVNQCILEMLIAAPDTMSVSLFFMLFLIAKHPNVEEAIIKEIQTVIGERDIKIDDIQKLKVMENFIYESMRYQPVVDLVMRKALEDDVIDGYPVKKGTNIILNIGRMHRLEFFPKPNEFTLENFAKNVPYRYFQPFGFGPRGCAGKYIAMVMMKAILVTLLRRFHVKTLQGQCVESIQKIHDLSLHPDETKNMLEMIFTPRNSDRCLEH
Chain of Aryl hydrocarbon receptor (Homo sapiens) (P35869 whole entry, looked up): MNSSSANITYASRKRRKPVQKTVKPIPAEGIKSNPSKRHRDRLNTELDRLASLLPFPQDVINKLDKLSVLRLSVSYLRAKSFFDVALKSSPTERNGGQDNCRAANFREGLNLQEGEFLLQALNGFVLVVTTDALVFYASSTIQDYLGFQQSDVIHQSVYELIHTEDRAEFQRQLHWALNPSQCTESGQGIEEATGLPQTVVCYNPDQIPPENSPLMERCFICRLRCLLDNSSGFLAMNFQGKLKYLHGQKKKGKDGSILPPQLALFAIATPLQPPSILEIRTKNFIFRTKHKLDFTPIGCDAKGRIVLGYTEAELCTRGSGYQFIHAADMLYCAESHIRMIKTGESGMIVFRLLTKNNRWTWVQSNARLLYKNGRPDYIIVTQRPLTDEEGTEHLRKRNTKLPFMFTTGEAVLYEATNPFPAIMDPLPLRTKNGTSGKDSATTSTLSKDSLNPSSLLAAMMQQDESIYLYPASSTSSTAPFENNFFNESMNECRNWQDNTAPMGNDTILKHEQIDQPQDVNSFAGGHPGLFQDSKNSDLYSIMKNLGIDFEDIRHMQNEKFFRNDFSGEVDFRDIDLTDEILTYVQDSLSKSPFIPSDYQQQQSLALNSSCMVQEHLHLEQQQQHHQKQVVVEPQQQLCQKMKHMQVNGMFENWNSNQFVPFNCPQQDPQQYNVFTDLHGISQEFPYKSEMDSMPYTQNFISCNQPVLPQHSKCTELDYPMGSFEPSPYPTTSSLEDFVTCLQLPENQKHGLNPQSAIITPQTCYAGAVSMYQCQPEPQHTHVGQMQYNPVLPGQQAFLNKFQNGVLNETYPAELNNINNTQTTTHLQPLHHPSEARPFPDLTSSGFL
Chain of Peroxisome proliferator-activated receptor gamma (Homo sapiens) (P37231 whole entry, looked up): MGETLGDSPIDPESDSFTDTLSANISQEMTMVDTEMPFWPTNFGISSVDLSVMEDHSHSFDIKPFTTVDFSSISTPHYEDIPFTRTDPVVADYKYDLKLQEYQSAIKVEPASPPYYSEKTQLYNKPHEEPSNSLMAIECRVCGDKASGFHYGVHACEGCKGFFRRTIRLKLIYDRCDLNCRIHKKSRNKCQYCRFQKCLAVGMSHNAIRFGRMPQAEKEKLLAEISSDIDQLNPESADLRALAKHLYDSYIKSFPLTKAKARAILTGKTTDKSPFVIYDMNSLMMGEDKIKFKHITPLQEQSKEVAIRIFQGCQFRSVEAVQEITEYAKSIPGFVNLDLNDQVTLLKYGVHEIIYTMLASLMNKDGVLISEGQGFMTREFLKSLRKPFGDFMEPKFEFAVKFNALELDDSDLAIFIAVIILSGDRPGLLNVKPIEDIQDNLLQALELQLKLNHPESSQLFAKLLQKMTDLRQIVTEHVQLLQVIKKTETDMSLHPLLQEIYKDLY

CNC1CCCN(c2c(F)cc3c(=O)c(C(=O)O)cn(C4CC4)c3c2OC)C1 (stereo unspecified)
not listed: [18]
inactive: all other assays above

CC(=O)C(=O)CC(C)C
active: [6] 34.2 µM
not listed: [10] | [13] | [17]
inactive: all other assays above

CC1=CC[C@@]23C[C@@H]1C(C)(C)[C@@H]2CC[C@H]3C
not listed: [5] | [6] | [7] | [14]
inactive: all other assays above

O=c1[nH][nH]c(=O)c2cc([N+](=O)[O-])ccc12
not listed: [10]
inactive: all other assays above

CC(=O)OCC1=C(C(=O)O)N2C(=O)[C@@H](NC(=O)CSc3ccncc3)[C@H]2SC1
not listed: [5] | [6] | [7] | [15]
inactive: all other assays above

CCN(CC)c1ccc(C(=C2C=CC(=[N+](CC)CC)C=C2)c2ccc(S(=O)(=O)O)cc2S(=O)(=O)[O-])cc1
active: [2] 19.3 µM | [4] 24.5 µM | [8] 30.6 µM | Aromatase (Homo sapiens) 9.69 µM | [9] 19.3 µM | [11] 19.3 µM
inactive: [1] | [3] | [10] | [12] | [13] | [15] | [17]

CCCCCCCCCCCC(=O)OCC(O)CO (stereo unspecified)
not listed: [12] | [13] | [16] | [17]
inactive: all other assays above

O=C1CC[C@@H](C(=O)O)N1
not listed: [5] | [6] | [7]
inactive: all other assays above

CCN(CC)C(=O)/C(C#N)=C/c1cc(O)c(O)c([N+](=O)[O-])c1
not listed: [9] | [12] | [15] | [17] | [18]
inactive: all other assays above

CSSc1ccoc1C
not listed: [5] | [6] | [7] | [13]
inactive: all other assays above

COC(=O)CC(C(C)=O)C(=O)OC (stereo unspecified)
not listed: [10] | [13] | [15]
inactive: all other assays above

CCN(CC)c1cccc(O)c1
active: [6] 70 µM
not listed: [5] | [10] | [13] | [15]
inactive: all other assays above

O=C(O)CN1C(=O)c2cccc3cccc(c23)C1=O
not listed: [5] | [6] | [7]
inactive: all other assays above

O=C(Nc1ccc(C(=O)O)c(O)c1)c1ccccc1
not listed: [10] | [13]
inactive: all other assays above

CC[C@H]1OC(=O)[C@H](C)[C@@H](O[C@H]2C[C@@](C)(OC)[C@@H](O)[C@H](C)O2)[C@H](C)[C@@H](O[C@@H]2O[C@H](C)C[C@H](N(C)C)[C@H]2O)[C@](C)(O)C[C@@H](C)CN(C)[C@H](C)[C@@H](O)[C@]1(C)O
active: [1] 29.8 µM and 40.5 µM | [2] 29.8 µM and 36.1 µM
not listed: [13] | [15]
inactive: all other assays above
